# The list is not random: actives were taken first. Their share in the collection is about 2.3%.
# PTHR1 ag – activates the human parathyroid hormone receptor PTHR1; Potency, µM (top dose mostly 115 µM), most hits filed as activators; actives 0.075% (n = 410,000); AID 743266; HEK293 GP2 PTHR1 cells, GloSensor cAMP luminescence, 1 h; note: nearly all actives have a fitted effect of over 55% in size
#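 HEK-293-derived GP2 cells expressing PTHR1 and a GloSensor cAMP reporter, 3,000/well, plated overnight, given luciferin plus IBMX (each 0.5 mM as added) for 1 h at 37 °C, then compound for 1 h at 37 °C. Luminescence was read after 15 min at room temperature.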
# GLS inh – blocks human kidney-isoform glutaminase activity | O94925 | GLS enzymatic activity, qHTS titration | Potency, µM (doses to about 45.5 µM), hits mostly inhibitors | actives 0.21% (n = 410,000) | AID 624170
# Target sequence (O94925 whole entry, looked up, canonical isoform): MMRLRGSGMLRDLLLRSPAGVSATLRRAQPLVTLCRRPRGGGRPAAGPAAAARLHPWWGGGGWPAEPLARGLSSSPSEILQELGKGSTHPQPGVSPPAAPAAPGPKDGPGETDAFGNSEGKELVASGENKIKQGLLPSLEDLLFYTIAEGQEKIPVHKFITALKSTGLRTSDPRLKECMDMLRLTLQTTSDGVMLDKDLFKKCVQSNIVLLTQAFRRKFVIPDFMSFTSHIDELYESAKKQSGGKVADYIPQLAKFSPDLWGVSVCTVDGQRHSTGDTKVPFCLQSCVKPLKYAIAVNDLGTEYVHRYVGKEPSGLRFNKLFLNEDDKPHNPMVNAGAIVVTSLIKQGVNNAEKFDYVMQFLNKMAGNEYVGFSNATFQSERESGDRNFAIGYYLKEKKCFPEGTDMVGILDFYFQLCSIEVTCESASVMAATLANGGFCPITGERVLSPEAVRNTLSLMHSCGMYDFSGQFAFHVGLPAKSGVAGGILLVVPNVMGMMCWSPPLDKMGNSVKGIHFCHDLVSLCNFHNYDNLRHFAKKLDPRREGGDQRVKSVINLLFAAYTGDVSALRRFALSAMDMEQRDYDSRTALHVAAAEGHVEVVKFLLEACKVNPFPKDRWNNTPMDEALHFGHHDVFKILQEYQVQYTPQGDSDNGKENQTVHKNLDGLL
#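 hKGA; 45 mM KH2PO4 pH 8.2 + 0.02% Tween-20; cpd via pin tool; 1 mM Gln soln; GluOx/HRP/Amplex Red; RT 30 min; fluor. t0 & final.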
# GLP-1R inv ag – acts as inverse agonist at human GLP-1 receptor; HEK293 GLP-1R CRE-luciferase, luminescence, 24 h; GLP-1R form is constitutively active; Potency, µM (titrated, usually from 38.3 µM), most hits filed as inhibitors; actives 1.6% (n = 410,000); note: nearly all actives have a fitted effect of over 55% in size
#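 Inverse agonists were sought by their lowering of basal cAMP reporter luciferase output in HEK293 cells stably carrying constitutively active human GLP-1R, after 24 h compound treatment.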
# GLP-1R agonist – GLP-1 receptor (human) agonism; HEK293 GLP-1R CRE-luciferase, luminescence, 4-6 h; cells express a hypersensitive GLP-1R form; actives 0.007% (n = 380,000); P43220; Potency, µM (highest dose often 45.6 µM), actives largely listed as activators; AID 624172
# GRP78 ERSR act – inducers of ER stress response in human glioma cells; U87-MG GRP78 promoter luciferase reporter, 16 h; Potency, µM, actives largely listed as activators; actives 0.02% (n = 420,000); note: series mostly up to about 76 µM; nearly all actives have a fitted effect of over 35% in size
#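 Stably transfected U87-MG glioma cells carrying a GRP78-based luciferase sensor; 16 h compound incubation. Luminescence end-point read 10 min after Bright-Glo addition at room temperature.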
# 12-LOX inh – blocks human arachidonate 12S-lipoxygenase | P18054 | Potency, µM (highest dose often 108 µM), actives largely listed as inhibitors | AID 1671190 | actives 1.1% (n = 580,000) | purified 12hLO, xylenol orange hydroperoxide absorbance
#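 Purified human 12hLO at 150 nM in 25 mM Hepes, 0.01% Triton X-100, pH 7.0, preincubated 15 min at room temperature with compound. Reaction started with 40 uM arachidonic acid, 30 min at room temperature. Hydroperoxide measured by Fe-xylenol orange, 573/405 nm absorbance ratio.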
# Hits are given with their value; n = inactive; u = inconclusive; x = no result given; ! = not active in a repeat. Calls come from the whole dose curve; as a rule, active = well fitted curve in the direction sought with a large enough effect; inconclusive = small, poorly fitted or top-dose-only effect, or another doubt; inactive = no such curve, though single readings can be large; an effect the other way counts as inactive or inconclusive.
SMILES,PTHR1 ag,GLS inh,GLP-1R inv ag,GLP-1R agonist,GRP78 ERSR act,12-LOX inh
COCCn1c(CN2CCCCC2C)nc2c1c(=O)n(C)c(=O)n2C (configuration not stated),x,x,x,x,x,n
O=C1CSC(=S)N1/N=C/c1c(F)cccc1F,n,n,n,n,n,28µM
c1coc(CNc2nc(NCc3ccco3)c3ccccc3n2)c1,x,x,x,x,n,x
Cc1ccc(S(=O)(=O)Nc2cccc(S(=O)(=O)C3CCCC3)c2)c(C)c1,x,x,x,x,x,n
COc1cc(/C=N/NC(=O)Cn2cnc3ccccc3c2=O)ccc1O,n,20µM,n,n,n,n
CCOC(=O)C1=C(CNCCOc2ccc(OC)cc2)NC(=O)NC1c1ccc2c(c1)OCO2 (configuration not stated),n,n,n,n,n,n
Brc1ccc2[nH]c3c(c2c1)CCCC3=NCc1ccccc1,x,x,x,x,x,n
Cc1ccc(S(=O)(=O)/N=C2/NC(=O)/C(=C/c3ccccc3)S2)cc1,n,n,u,n,n,13µM
COc1ccc(Cc2c(-c3cccc(Cl)c3)nc3cc(C)c(Br)c(C)n23)c(C)c1,n,n,8.9µM,n,x,u
O=C(NCc1cc(C(F)(F)F)cc(C(F)(F)F)c1)C1CC(c2ccccc2[N+](=O)[O-])=NO1 (configuration not stated),n,n,10µM,n,n,n
COc1ccc2c(c1)CCc1c(C(=O)Nc3c(C)nn(Cc4ccccc4Cl)c3C)noc1-2,n,n,10µM,x,n,n
COCCN1C(=O)C(=O)/C(=C(/O)c2ccc(OCC(C)C)c(C)c2)C1c1cccnc1 (configuration not stated),x,x,x,x,x,n
c1cc(N2CCCCC2)nc(N2CCCCC2)n1,n,n,n,n,n,n
Cc1cc(SCC(=O)NC(=O)NCc2ccco2)nc2c(C)cccc12,n,n,n,n,n,22µM
CN(C)c1cc(N/N=C/c2ccc(Cl)cc2)nc(N(C)C)n1,n,n,2.5µM,n,n,n
CCCCOc1ccc(Br)cc1/C(C)=N/NC1=NCCN1,n,n,2.8µM,n,n,u
CC(C)CCNC(=O)c1cc2cc(S(=O)(=O)N3CCCCC3)ccc2n1C,n,n,n,x,n,n
COc1ccc(-c2ccc(C(=O)Nc3ccc(NC(C)=O)cc3)c3occc23)c(C)c1,n,n,u,n,n,u
C/C(=C\C(=S)Nc1ccccc1)Nc1ccccc1,n,n,u,n,n,u
COc1ccc(-c2n[nH]c(=S)n2-c2ccc(Br)cc2)cc1OC,n,n,n,n,n,15.8µM
CCN(CCO)c1ccc(Nc2cc(-c3ccc(-c4ccccc4)cc3)ncn2)cc1,n,n,u,n,n,11.2µM
CC(=O)NC1(C)CCCN(Cc2ccc(Oc3ccccc3)cc2)C1 (configuration not stated),x,x,x,x,x,n
COc1cc(OC)cc(C(=O)Nc2ccc(Nc3ccccc3)cc2)c1,n,n,11µM,n,n,n
CN(C)c1ccc(Nc2nc(N)c3ccccc3n2)cc1,n,n,2µM,n,n,u
COc1ccc2sc(NC(=O)c3ccco3)nc2c1,n,n,u,n,n,8.9µM
SMILES,PTHR1 ag,GLS inh,GLP-1R inv ag,GLP-1R agonist,GRP78 ERSR act,12-LOX inh
Cc1cc(C(=O)OCC(=O)Nc2sc3c(c2C#N)CCC(C)C3)c2ccccc2n1 (configuration not stated),n,n,n,n,n,40µM
COc1ccc(S(=O)(=O)N2c3cc(C)ccc3OCC2C(C)(C)C)cc1 (configuration not stated),n,n,5µM,n,n,n
O=C(CN(Cc1ccco1)Cc1ccco1)Nc1cc(S(=O)(=O)N2CCCCC2)ccc1Cl,n,n,10µM,n,n,n
CCN(CC)S(=O)(=O)c1ccc(C(=O)NCc2n[nH]c(=S)n2Cc2ccccc2)cc1,n,n,n,n,n,25µM
Cc1ccc(C(=O)CSc2nnnn2C(C)C)c(C)c1,n,n,4.47µM,n,n,n
CCC1c2ccsc2CCN1C(=O)/C=C/c1cccc(C)c1 (configuration not stated),x,x,x,x,x,n
Cc1cc(C)cc(C(=O)NC(C)C(=O)N2CCC3(CC2)NCCc2[nH]cnc23)c1 (configuration not stated),x,x,x,x,x,n
CCN(CC)CCNc1ccc(C)c2sc3ccc(O)cc3c(=O)c12,n,n,10µM,n,n,u
COc1ccc(CN(C)CC(=O)Nc2ccccc2C(F)(F)F)cc1,n,n,u,n,n,n
O=C(CCCCCCCC(=O)Nc1ccc(C(=O)c2ccccc2)cc1)Nc1ccc(C(=O)c2ccccc2)cc1,x,x,x,x,x,40µM
COCCOc1ccc(-c2ccc(C#N)cc2)cc1,x,x,x,x,x,n
N#CC(C(=O)/C=C/c1ccccc1)c1ccc(C(F)(F)F)cn1 (configuration not stated),x,x,x,x,x,n
C=CCn1c(SCc2ccc(C(=O)Nc3nccs3)cc2)nnc1-c1ccc(C)c(Cl)c1,n,n,4.5µM,n,n,n
Cc1ccc(-c2cccc(C3CC=CC4C3C(=O)N(Cc3ccccc3)C4c3cc(C)ccc3F)c2)cc1 (configuration not stated),n,n,4.47µM,n,n,n
CCN(Cc1cc2ccccc2[nH]c1=O)C(=O)c1cccc(Cl)c1,x,x,x,x,x,n
Cc1ccc(-c2ccc(CN3C(C(C)C)C(=O)N(Cc4cn(Cc5ccco5)nn4)CCS3(=O)=O)cc2)cc1 (configuration not stated),n,n,u,n,n,45µM
COc1ccc(N2CCN(C(=O)c3ccc(NC(=O)c4nsc5ccccc45)cc3)CC2)cc1,n,n,u,x,n,n
Fc1ccc(-c2cnc3n[nH]c(-c4ccccc4)c3n2)cc1,x,x,x,x,x,n
Cc1ccc(/C=C2\S/C(=N/S(=O)(=O)c3cccs3)NC2=O)cc1,n,u,u,n,n,28µM
COC(=O)c1ccc(NCc2cc(O)ccc2O)cc1O,n,u,u,n,n,5µM
Cc1ccc(S(=O)(=O)NCc2c(Cl)cccc2Oc2ccccc2)cc1,n,n,u,n,n,x
CCOC(=O)c1oc2ccc(S(=O)(=O)NCC3Cn4cccc4C(=O)N3C)cc2c1C (configuration not stated),x,x,x,x,x,35.5µM
CC(=O)OCC1=C(C(=O)O)N2C(=O)C(NC(=O)c3ccc(COc4c(C)cccc4Cl)o3)C2SC1 (configuration not stated),n,n,n,n,n,u
COCCCn1c(C)cc(C(=O)COC(=O)Cc2nn(C)c(=O)c3ccccc23)c1C,x,x,x,x,x,n
CCc1nc2c(NC(=O)Nc3cccc(C(=O)OC)c3)cccn2n1,x,x,x,x,x,71µM
O=C(CC1SC(=O)N(c2ccccc2)C1=O)Nc1ccccc1 (configuration not stated),n,n,n,n,n,n
O=C(CCc1ncc(-c2c(F)cccc2F)o1)Nc1ccccn1,x,x,x,x,x,n
CC1CCc2c(sc(/N=C/c3cccnc3)c2C(N)=O)C1 (configuration not stated),n,n,n,n,n,32µM

# Screening results as filed in PubChem.
